Screening data (PubChem BioAssay)
In the library only some 1.6% were active in any assay of this set; here they are far more common.
KCNQ2 block = inhibitors of rat KCNQ2 potassium channel; O88943; CHO-K1 KCNQ2, FluxOR thallium flux, 20 min; stronger effect = lower value; B-score at 10 µM; 1.1% of 310,000 active;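 active = fluorescence ratio B-score at most minus 3 library SDs, with starting brightness B-score within 2 library SDs, cut at about -5.5 in these data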
Target sequence (O88943 whole entry, looked up): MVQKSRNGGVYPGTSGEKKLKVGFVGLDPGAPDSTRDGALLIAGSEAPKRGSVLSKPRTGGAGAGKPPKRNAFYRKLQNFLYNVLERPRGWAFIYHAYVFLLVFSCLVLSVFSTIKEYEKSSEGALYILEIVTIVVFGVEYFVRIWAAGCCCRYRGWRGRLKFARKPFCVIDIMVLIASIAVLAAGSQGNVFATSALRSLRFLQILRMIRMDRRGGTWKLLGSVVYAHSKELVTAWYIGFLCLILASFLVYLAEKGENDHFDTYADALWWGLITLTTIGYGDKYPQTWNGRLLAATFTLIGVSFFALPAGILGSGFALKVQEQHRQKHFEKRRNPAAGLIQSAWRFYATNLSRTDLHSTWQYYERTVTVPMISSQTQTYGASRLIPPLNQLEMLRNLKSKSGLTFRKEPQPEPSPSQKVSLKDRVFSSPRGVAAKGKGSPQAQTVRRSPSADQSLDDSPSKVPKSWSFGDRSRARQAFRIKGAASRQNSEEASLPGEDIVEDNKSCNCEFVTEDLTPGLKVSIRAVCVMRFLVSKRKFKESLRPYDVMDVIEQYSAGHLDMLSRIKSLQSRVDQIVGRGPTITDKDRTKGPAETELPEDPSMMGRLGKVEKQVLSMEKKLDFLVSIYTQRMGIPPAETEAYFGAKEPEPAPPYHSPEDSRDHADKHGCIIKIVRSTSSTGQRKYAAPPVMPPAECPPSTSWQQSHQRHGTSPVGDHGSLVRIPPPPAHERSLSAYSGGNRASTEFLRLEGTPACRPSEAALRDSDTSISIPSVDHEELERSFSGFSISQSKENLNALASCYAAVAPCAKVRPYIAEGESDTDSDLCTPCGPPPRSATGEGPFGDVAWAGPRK
KCNQ2 enhance = KCNQ2 (rat) channel potentiation. O88943. CHO-K1 KCNQ2, FluxOR thallium flux fluorescence; stronger effect = higher value. B-score at 10 µM. 0.54% of 310,000 active;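 active = fluorescence ratio B-score at least 3 SD of library B-scores, with initial fluorescence B-score within 3 of them, cut at about 5.3 in these data; same plate scores as AID 2156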;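 also: B-score of peak minus minimum over baseline fluorescence ratio after K+ and Tl+ stimulus; positive B-score means potentiation of KCNQ2 with more thallium influx and brighter signal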
KCNQ2 block conf = confirmation of rat KCNQ2 potassium channel inhibitors | shares compounds with KCNQ2 block | KCNQ2-expressing cells, thallium flux, inhibition; stronger effect = lower value | activity change, negative = inhibition, % at 10 µM | 57% of 1,000 active | AID 493025;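 also: 0% = vehicle wells and values are ratio percent relative to vehicle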
KCNQ1 spec = human KCNQ1 activity in KCNQ2 inhibitor specificity screen. shares compounds with KCNQ2 block. KCNQ1-expressing cells, FluxOR thallium flux fluorescence; stronger effect = lower value. activity change, negative = inhibition, % at 10 µM. 15% of 1,000 active. AID 493026;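 active = activity change at least 3 SD of negative controls below their mean in both duplicate wells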;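 also: CHO cells stably transfected with KCNQ1 and depolarized by potassium stimulus; peak minus minimum fluorescence over baseline after thallium addition; 0% = vehicle negative control and -100% = blank without thallium stimulus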
CHO parental ctr = counter-screen for KCNQ2 inhibitors: effect in parental CHO cells; 14% of 1,000 active; shares compounds with KCNQ2 block; activity change, % at 10 µM; thallium flux counter-screen; stronger effect = lower value; AID 493029;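 also: 0% = vehicle negative controls with stimulus buffer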
KCNQ2 patch conf = rat KCNQ2 inhibition confirmed by electrophysiology. 49% of 550 active. calls only at 10 µM. KCNQ2-expressing cells, automated patch clamp current. AID 588531. shares compounds with KCNQ2 block
* = called active by the depositor. Unless noted, no rule for the calls is given here.

Screening CCN(CC)S(=O)(=O)c1ccc(N2CCOCC2)c(NC(=S)NC(=O)c2ccco2)c1 returned KCNQ2 block -7.3*, KCNQ2 enhance -7.3, KCNQ2 block conf -34%*, KCNQ1 spec inactive, CHO parental ctr inactive and KCNQ2 patch conf active.
For O=C(COc1ccccc1)NCC(c1ccco1)N1CCN(c2ccc(F)cc2)CC1 (centres undefined) the results were KCNQ2 block inactive.
For COc1cccc(NC(=O)CN(C)C(=O)Cn2cnc3ccccc3c2=O)c1 the results were KCNQ2 block inactive and KCNQ2 enhance 0.51.
`C=CCn1c(NCc2ccc(OC)cc2)nc2ccccc21` gave KCNQ2 block inactive.
Screening COC(=O)C1=C(C)N(Cc2ccccc2)C(=O)N[C@H]1c1ccccc1 returned KCNQ2 block inactive.
Screening N#Cc1ccc(C(=O)Nc2cc(S(=O)(=O)N3CCCC3)ccc2OCC(F)(F)F)cc1 returned KCNQ2 block inactive and KCNQ2 enhance 0.64.
`Cc1cc(Sc2nc(N)ncc2[N+](=O)[O-])ncn1` gave KCNQ2 block inactive.
Cc1ccc(S(=O)(=O)n2nc(-c3ccc(Cl)cc3)nc2NCc2ccco2)cc1 was read as KCNQ2 block -9.3*, KCNQ2 enhance -9.3, KCNQ2 block conf inactive, KCNQ1 spec inactive and CHO parental ctr inactive.
For CCc1cc2cc(C)ccc2nc1SCC(=O)NC1CCCC1 the results were KCNQ2 block inactive and KCNQ2 enhance 0.26.
`CCOC(=O)c1ccc(S(=O)(=O)N2CCN(CC(O)COc3cccc(C(C)=O)c3)CC2)cc1` (centres undefined) gave KCNQ2 block inactive and KCNQ2 enhance 2.4.
`CCN1CCN(S(=O)(=O)c2ccc(Cl)c(C(=O)N(C)Cc3cccc(Cl)c3Cl)c2)CC1` gave KCNQ2 block -6.9*, KCNQ2 enhance -6.9, KCNQ2 block conf inactive, KCNQ1 spec inactive and CHO parental ctr inactive.
C=CCNC(=O)N[C@@H](Cc1ccccc1)C(=O)OC was read as KCNQ2 block inactive and KCNQ2 enhance 0.59.
`Cc1cc(OCC(=O)NCCN2CCOCC2)c2c(C)c(C)c(=O)oc2c1` gave KCNQ2 block inactive and KCNQ2 enhance 0.27.
Screening c1ccc(C(c2ccccc2)N2CCN(Cc3nnnn3C3CCCC3)CC2)cc1 returned KCNQ2 block inactive.
`Cc1ccc(OCCN2CCN(c3ncnc4sc(C)c(C)c34)CC2)cc1` gave KCNQ2 block inactive.
Screening CC(C)Cn1c(O)c(N=NC(=O)c2cccc(S(=O)(=O)N3CCCCC3)c2)c2ccccc21 returned KCNQ2 block -9.3*, KCNQ2 enhance -9.3, KCNQ2 block conf inactive, KCNQ1 spec inactive and CHO parental ctr inactive.
For Cc1ccc(-c2cnc(C3CC3)o2)cc1S(=O)(=O)Nc1ccccc1 the results were KCNQ2 block inactive.
Screening CC1CCCCC1NC(=O)C(Cc1ccccc1)NS(=O)(=O)c1cccs1 (centres undefined) returned KCNQ2 block inactive.
Screening COc1ccc(/C(N)=N/OC(=O)CSc2ccc(C)cc2)cc1OC returned KCNQ2 block -9.2*, KCNQ2 enhance -9.2, KCNQ2 block conf inactive, KCNQ1 spec inactive and CHO parental ctr inactive.
For CC(=O)c1ccc(S(=O)(=O)NC2CCCCCCC2)cc1 the results were KCNQ2 block inactive and KCNQ2 enhance 1.5.
CC1(C)CCCN(C(=O)N2c3ccccc3Sc3ccccc32)C1 was read as KCNQ2 block -8.6*, KCNQ2 enhance -8.6, KCNQ2 block conf inactive, KCNQ1 spec inactive and CHO parental ctr inactive.
Screening Cc1cccc(C(=O)N2CCCC(N3CCN(c4cccc(Cl)c4)CC3)C2)n1 (centres undefined) returned KCNQ2 block inactive and KCNQ2 enhance 0.04.
For COc1cc(/C=C(/C(=O)c2cccs2)c2nc3ccccc3[nH]2)ccc1O the results were KCNQ2 block -7.6* and KCNQ2 enhance -7.6.
For Cc1cc(NC(=O)CCC(=O)N(Cc2ccco2)C2(C(=O)NC3CCCCC3)CCCC(C)C2)no1 (centres undefined) the results were KCNQ2 block inactive.
For O=C(CSc1nc2ccccc2c(=O)n1Cc1ccco1)NCc1ccco1 the results were KCNQ2 block inactive and KCNQ2 enhance 1.1.
For COc1ccccc1C(=O)NCCCNC(=O)c1ccccn1 the results were KCNQ2 block inactive.
Screening CC(C)(C)C(=O)CN1C(=O)NC(C)(Cc2ccc3c(c2)OCO3)C1=O (centres undefined) returned KCNQ2 block inactive.
For COc1cccc(/C=C(/C(=O)OCC(=O)NCC2CCCO2)c2ccccc2)c1 (centres undefined) the results were KCNQ2 block inactive.
CCCOC(=O)C1C2C=CC(C3CC23)C1C(=O)OCC(=O)c1ccccc1 (centres undefined) was read as KCNQ2 block -9.4*, KCNQ2 enhance -9.4, KCNQ2 block conf inactive, KCNQ1 spec inactive and CHO parental ctr inactive.
For CC1(C)CC(=O)C(C(c2ccncc2)C2C(=O)CC(C)(C)CC2=O)C(=O)C1 the results were KCNQ2 block inactive.
`Cc1ccc(OCc2nc(C#N)c(N3CCN(Cc4ccccc4)CC3)o2)cc1` gave KCNQ2 block -7.8*, KCNQ2 enhance -7.8, KCNQ2 block conf inactive, KCNQ1 spec inactive and CHO parental ctr inactive.
Screening Cc1ccc(C2=NOC(C)(c3nnc(-c4cccc(Cl)c4)o3)C2)cc1 (centres undefined) returned KCNQ2 block inactive.
`Cc1ccc(N(Cc2ccco2)C(=O)c2ccc(N3CCCCC3)c([N+](=O)[O-])c2)cc1` gave KCNQ2 block -7.1* and KCNQ2 enhance -7.1.
Screening CC(=O)N(CCC(Cc1ccccc1)c1ccc2c(c1)OCO2)Cc1ccccc1F (centres undefined) returned KCNQ2 block -7.2*, KCNQ2 enhance -7.2, KCNQ2 block conf -35%*, KCNQ1 spec inactive, CHO parental ctr inactive and KCNQ2 patch conf inactive.
For CC1CCC(NC(=O)C2c3ccccc3C(=O)N2Cc2cccs2)CC1 (centres undefined) the results were KCNQ2 block inactive.
`CC(C)CCNCC(O)CON=C1c2ccccc2-c2ccccc21` (centres undefined) gave KCNQ2 block inactive.
